Active and inactive are the calls of the source. How the source made its calls: active means hit-call score of the fitted dose curve at least 0.9, where 1 is the maximum; inactive means score below 0.9.
read-out: Human Leukocyte Antigen - DR isotype (HLADR), HLA-DRA (gene 3122); assay: BSK_3C_HLADR: BioMAP Diversity Plus: 3C Assay for Human Leukocyte Antigen - DR isotype (HLADR) Biomarker Activity (AID 2283019); details: primary human endothelial cells (HUVEC); actives raise or lower the signal;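 on outcome: ELISA of cell-surface HLA-DR on HUVEC 24 h after dosing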
Outline: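 Primary human umbilical vein endothelial cells (3C system) were dosed with compound and cell-surface HLA-DR was quantified by ELISA at 24 h. Activity was fitted bidirectionally against DMSO as negative control and baseline.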

SMILES | AC50 | outcome
COc1cccc(-c2ccc(/C=C\CN3CCCCCC3)cc2Cl)c1 | 27.8 µM (active) | 
O=C1CCC(N2C(=O)c3ccccc3C2=O)C(=O)N1 (stereo not given) |  | inactive
On1ccccc1=S | 12.9 µM (active) | 
O=C1OC(=O)C2C3C=CC(C3)C12 (stereo not given) |  | inactive
CCOCCOCCOCCO |  | inactive
CC(=O)OCCC(C)C |  | inactive
CC1(C)C(=O)N(Br)C(=O)N1Br |  | inactive
COCCOc1cc2cc(C(=O)NC3CCN(C(C)C)CC3)n(CC(=O)Nc3ccc(Cl)cn3)c2cn1 |  | inactive
CC(=O)OC[C@H]1O[C@@](COC(C)=O)(O[C@H]2O[C@H](COC(C)=O)[C@@H](OC(C)=O)[C@H](OC(C)=O)[C@H]2OC(C)=O)[C@@H](OC(C)=O)[C@@H]1OC(C)=O |  | inactive
O=C(CCCCCCCCc1cccnc1)N1CCC(C=C(c2ccccc2)c2ccccc2)CC1 | 6.54 µM (active) | 
CC[C@H](C)C(=O)O[C@H]1C[C@@H](C)C=C2C=C[C@H](C)[C@H](CC[C@@H]3C[C@@H](O)CC(=O)O3)[C@H]21 | 31.5 µM (active) | 
O=c1n(CC2CO2)c(=O)n(CC2CO2)c(=O)n1CC1CO1 (stereo not given) | 21.5 µM (active) | 
COC(=O)CC(=O)OC |  | inactive
CCCCCCCCCCCCCCCO | 31.4 µM (active) | 
CC(C)=CCC/C(C)=C\CO |  | inactive
C=CC(=C)CCC=C(C)C |  | inactive
CC1=CC(=O)CC(C)(C)C1 |  | inactive
CCOc1cccc(-n2cc(C(=O)N3CCN(c4cc(C(=O)O)c5ccccc5c4)CC3)nc2-c2ccc(C)cc2)c1 | 15.3 µM (active) | 
CC(C)CC(C)(O)C#CC(C)(O)CC(C)C (stereo not given) |  | inactive
Cc1ccc(O)cc1 |  | inactive
CCCC(=O)OCC |  | inactive
Cn1c(=O)cc(Oc2ccc(F)cc2F)c2cnc(NCC(C)(C)O)nc21 | 3.11 µM (active) | 
CCCCCCc1ccc(O)cc1O | 39 µM (active) | 
CN(C)c1ccc(N=NS(=O)(=O)O)cc1 |  | inactive
CCC(C)(C)C(=O)O[C@H]1C[C@@H](C)C=C2C=C[C@H](C)[C@H](CC[C@@H]3C[C@@H](O)CC(=O)O3)[C@H]21 | 25.8 µM (active) | 
Nc1nc2ncc(CNc3ccc(C(=O)N[C@@H](CCC(=O)O)C(=O)O)cc3)nc2c(=O)[nH]1 |  | inactive
Fc1ccccc1[C@@H](F)COC1CCC(Nc2ncnc3[nH]ncc23)CC1 (stereo not given in full) | 15.4 µM (active) | 
O=C(O)c1cc(N=Nc2ccc(S(=O)(=O)Nc3ccccn3)cc2)ccc1O |  | inactive
CCn1nc(Cc2ccccc2)cc1C1CCN(C[C@H]2C[C@H](N(C)[C@@H](C(=O)O)C(C)C)C[C@@H]2c2cccc(F)c2)CC1 |  | inactive
Cn1c(=O)c2c(ncn2C)n(C)c1=O |  | inactive

read-out: Interleukin-8 (IL8), CXCL8 (gene 3576); assay: BSK_3C_IL8: BioMAP Diversity Plus: 3C Assay for Interleukin-8 (IL8) Biomarker Activity (AID 2283020); details: primary human endothelial cells (HUVEC); actives raise or lower the signal
Outline: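 Primary human umbilical vein endothelial cells (3C system) were exposed to test chemical for 24 h, then IL-8 was quantified by ELISA. Responses were fitted bidirectionally against DMSO vehicle as baseline.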

SMILES | AC50 | outcome
COc1cccc(-c2ccc(/C=C\CN3CCCCCC3)cc2Cl)c1 | 31.9 µM (active) | 
O=C1CCC(N2C(=O)c3ccccc3C2=O)C(=O)N1 (stereo not given) |  | inactive
On1ccccc1=S |  | inactive
O=C1OC(=O)C2C3C=CC(C3)C12 (stereo not given) |  | inactive
CCOCCOCCOCCO |  | inactive
CC(=O)OCCC(C)C |  | inactive
CC1(C)C(=O)N(Br)C(=O)N1Br |  | inactive
COCCOc1cc2cc(C(=O)NC3CCN(C(C)C)CC3)n(CC(=O)Nc3ccc(Cl)cn3)c2cn1 |  | inactive
CC(=O)OC[C@H]1O[C@@](COC(C)=O)(O[C@H]2O[C@H](COC(C)=O)[C@@H](OC(C)=O)[C@H](OC(C)=O)[C@H]2OC(C)=O)[C@@H](OC(C)=O)[C@@H]1OC(C)=O |  | inactive
O=C(CCCCCCCCc1cccnc1)N1CCC(C=C(c2ccccc2)c2ccccc2)CC1 | 8.66 µM (active) | 
CC[C@H](C)C(=O)O[C@H]1C[C@@H](C)C=C2C=C[C@H](C)[C@H](CC[C@@H]3C[C@@H](O)CC(=O)O3)[C@H]21 | 25.5 µM (active) | 
O=c1n(CC2CO2)c(=O)n(CC2CO2)c(=O)n1CC1CO1 (stereo not given) | 13.2 µM (active) | 
COC(=O)CC(=O)OC |  | inactive
CCCCCCCCCCCCCCCO | 31.2 µM (active) | 
CC(C)=CCC/C(C)=C\CO |  | inactive
C=CC(=C)CCC=C(C)C |  | inactive
CC1=CC(=O)CC(C)(C)C1 |  | inactive
CCOc1cccc(-n2cc(C(=O)N3CCN(c4cc(C(=O)O)c5ccccc5c4)CC3)nc2-c2ccc(C)cc2)c1 | 11.9 µM (active) | 
CC(C)CC(C)(O)C#CC(C)(O)CC(C)C (stereo not given) |  | inactive
Cc1ccc(O)cc1 |  | inactive
CCCC(=O)OCC |  | inactive
Cn1c(=O)cc(Oc2ccc(F)cc2F)c2cnc(NCC(C)(C)O)nc21 | 1.91 µM (active) | 
CCCCCCc1ccc(O)cc1O | 32.4 µM (active) | 
CN(C)c1ccc(N=NS(=O)(=O)O)cc1 |  | inactive
CCC(C)(C)C(=O)O[C@H]1C[C@@H](C)C=C2C=C[C@H](C)[C@H](CC[C@@H]3C[C@@H](O)CC(=O)O3)[C@H]21 | 26.5 µM (active) | 
Nc1nc2ncc(CNc3ccc(C(=O)N[C@@H](CCC(=O)O)C(=O)O)cc3)nc2c(=O)[nH]1 |  | inactive
Fc1ccccc1[C@@H](F)COC1CCC(Nc2ncnc3[nH]ncc23)CC1 (stereo not given in full) | 20 µM (active) | 
O=C(O)c1cc(N=Nc2ccc(S(=O)(=O)Nc3ccccn3)cc2)ccc1O |  | inactive
CCn1nc(Cc2ccccc2)cc1C1CCN(C[C@H]2C[C@H](N(C)[C@@H](C(=O)O)C(C)C)C[C@@H]2c2cccc(F)c2)CC1 |  | inactive
Cn1c(=O)c2c(ncn2C)n(C)c1=O |  | inactive

Source: PubChem BioAssay (EPA / NIEHS)
